# Assay results taken from PubChem BioAssay.
# Calls of active or inactive are those of the source.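 The calls were made as follows, unless noted: active = inhibition at or above 50% at 10 µM; inactive = inhibition below 50%.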
# Tests used:
# [1] = inhibitors of TNFa-induced NFkB p65 translocation, primary screen, imaging, HUVEC, MLSMR starter and 10KST1 sets (AID 438;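 active = inhibition above 20% together with a positive visual image hit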;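 also: compound added about 3h40 before a 20 min TNFalpha stimulation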;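 as to inhibition: signal is the nuclear over cytoplasmic p65 intensity ratio per well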); details: HUVEC TNFa-induced p65 nuclear translocation; cell count: measured here: nuclei count (cytotoxicity indicator), at 2.08 µM; inhibition: at 2 µM, stronger effect = higher value, 0% TNFa-plus-vehicle, 100% no-TNFa wells
# [2] = inhibitors of mutant huntingtin aggregation, primary screen, imaging, exon1htt(103Q)mCFP cells, high-content imaging (AID 483;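 active = visual image review flags a hit and inhibition of aggregation exceeds 20%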;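 also: compound exposure lasted 3 days before fixation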;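 as to nuclei count: percent of the per-plate median nuclei count of sample wells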); details: exon1htt(103Q)mCFP cell line, aggregate imaging, at 2 µM; inhibition of aggregation: stronger effect = higher value; nuclei count: measured here: cell count, toxicity
# [3] = inhibitors of E-selectin induction by TNFa, primary screen, imaging, HUVEC, immunofluorescence, MLSMR starter and 10KST1 sets (AID 487;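 active = visually confirmed hit in the image check and inhibition above 20%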;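 as to inhibition: signal is fraction of cell area covered by stained E-selectin grains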;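 as to nuclei count: 100% = median nuclei count of all wells on the same plate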); details: HUVEC TNFalpha-induced E-selectin immunofluorescence imaging, at 2 µM; inhibition: stronger effect = higher value; nuclei count: measured here: cell number, toxicity
# [4] = biological target: Voltage-gated potassium channel subunit beta-2 (Rattus norvegicus) (UniProt P62483); assay: KvBeta enzyme negative modulators, primary screen, biochemical, NADPH fluorescence (AID 622;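 active = fluorescence slope higher than the sample average by over 3 SD, cut at about -0.22 in these data, passing the limit was not always enough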;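 also: slope of raw intensity against log time taken from 70 to 1610 s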); details: recombinant KvBeta, 4-cyanobenzaldehyde reduction, at 10 µM, stronger effect = higher value
# [5] = biological target: Voltage-gated potassium channel subunit beta-2 (Rattus norvegicus) (UniProt P62483); assay: KvBeta positive modulators, primary screen, biochemical, NADPH fluorescence (AID 623;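 active = NADPH fluorescence slope more negative than the mean of all samples by about 3 SD, 99.7% confidence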;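 also: fluorescence intensity change per second fitted from 20 to 320 s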); details: Recombinant KvBeta, NADPH fluorescence decrease slope, 10 min; at 10 µM; stronger effect = lower value
# [6] = biological target: Alpha-2C adrenergic receptor (Homo sapiens) (UniProt P18825); assay: modulators of alpha2C/GIRK thallium flux, primary screen, cell-based, HEK293 alpha2C/GIRK1/2 (AID 624;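 active = fluorescence slope after compound addition differing from the mean of all screened samples at 99.7% confidence, in either direction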;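 also: slope of fluorescence ratio to pre-addition baseline per second over 15 to 24 s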); details: thallium flux BTC fluorescence, at 10 µM, actives lie on both sides
# [7] = inhibitors of Sendai virus-induced IRF3 signaling, primary screen, TLR/RLR signaling modifier project, cell-based, Sendai virus stimulus, luciferase, 10K MLSCN set (AID 602276); details: HEK293 RL24 IRF3 luciferase reporter, at 10 µM, stronger effect = higher value;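 also: firefly luciferase from ISG56 promoter only with Renilla not read in this screen; 0% = Sendai virus plus DMSO and 100% = medium plus DMSO without virus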
# [8] = inhibitors of poly I:C-induced TLR3 signaling, primary screen, cell-based, poly I:C stimulus, luciferase, 10K MLSCN set (AID 602277;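 active = inhibition of the reporter signal at or above 50%; inactive = inhibition below 50%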); details: HEK293-TLR3 RL24 IRF3 luciferase reporter, at 10 µM, stronger effect = higher value
# Chain of Alpha-2C adrenergic receptor (Homo sapiens) (P18825 whole entry, looked up): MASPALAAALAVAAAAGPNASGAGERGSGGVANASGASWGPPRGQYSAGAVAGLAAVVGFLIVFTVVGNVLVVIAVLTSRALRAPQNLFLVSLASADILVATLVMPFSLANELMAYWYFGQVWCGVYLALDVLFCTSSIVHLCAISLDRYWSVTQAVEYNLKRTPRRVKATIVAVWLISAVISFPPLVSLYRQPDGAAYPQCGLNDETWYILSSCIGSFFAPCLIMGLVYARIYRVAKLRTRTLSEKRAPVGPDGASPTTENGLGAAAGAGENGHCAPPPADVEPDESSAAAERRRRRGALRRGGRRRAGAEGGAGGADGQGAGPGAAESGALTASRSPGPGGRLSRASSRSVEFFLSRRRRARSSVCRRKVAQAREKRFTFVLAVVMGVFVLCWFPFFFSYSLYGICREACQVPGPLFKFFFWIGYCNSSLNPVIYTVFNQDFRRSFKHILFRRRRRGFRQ
# Chain of Voltage-gated potassium channel subunit beta-2 (Rattus norvegicus) (P62483 whole entry, looked up): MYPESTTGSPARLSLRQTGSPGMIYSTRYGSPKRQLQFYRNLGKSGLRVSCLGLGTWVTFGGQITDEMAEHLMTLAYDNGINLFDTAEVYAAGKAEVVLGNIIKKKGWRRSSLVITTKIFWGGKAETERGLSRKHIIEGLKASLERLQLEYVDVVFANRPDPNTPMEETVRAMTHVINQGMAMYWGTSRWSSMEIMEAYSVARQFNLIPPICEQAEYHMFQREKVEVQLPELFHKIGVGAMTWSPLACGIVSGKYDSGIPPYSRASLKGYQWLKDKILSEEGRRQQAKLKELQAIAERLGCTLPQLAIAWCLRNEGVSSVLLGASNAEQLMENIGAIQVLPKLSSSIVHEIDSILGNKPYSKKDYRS
SMILES,cell count [1],inhibition [1],inhibition of aggregation [2],nuclei count [2],inhibition [3],nuclei count [3],fluorescence slope [4],NADPH fluorescence slope [5],slope [6],inhibition [7],inhibition [8]
Cc1ccc(Cc2c(C)nc3c(C(=O)O)cnn3c2C)cc1,327,7.7% (inactive),1.1% (inactive),108%,-4.3% (inactive),105%,-0.376 (inactive),-1.4e-05 (inactive),0.0026 (inactive),3.97% (inactive),19.3% (inactive)
O=C(NCCCN1CCCC1=O)c1ccc2c(c1)NC(=O)C(N1CCOCC1)S2 (stereo not drawn),431,7.4% (inactive),-20.6% (inactive),114%,-21.8% (inactive),116%,-0.615 (inactive),-3.9e-05 (inactive),0.00374 (inactive),6.23% (inactive),15% (inactive)
O=C1C2CC=C(Cl)CC2C(=O)N1c1ncn[nH]1 (stereo not drawn),329,5.5% (inactive),7.6% (inactive),98.3%,-62.1% (inactive),113%,-0.483 (inactive),-5.8e-05 (inactive),0.00499 (inactive),12.6% (inactive),14% (inactive)
COc1ccc(N2CCN(C(c3cccs3)c3nnnn3C3CCCC3)CC2)cc1 (stereo not drawn),219,12.7% (inactive),1.6% (inactive),104%,-10.3% (inactive),88.2%,-0.614 (inactive),-1.5e-08 (inactive),0.00587 (inactive),1.77% (inactive),11.1% (inactive)
COc1ccccc1N1CCN(C(=O)N2CCOCC2)CC1,683,-8.1% (inactive),-2.9% (inactive),100%,-80.8% (inactive),107%,-0.417 (inactive),-6.2e-05 (inactive),0.00512 (inactive),19% (inactive),26.2% (inactive)
Cn1c2ccc(F)cc2c2ncn(CCN3CCOCC3)c(=O)c21,719,-8.9% (inactive),-7.4% (inactive),81.6%,-39.1% (inactive),109%,-0.424 (inactive),-1.5e-05 (inactive),0.00608 (inactive),-47.2% (inactive),99.1% (active)
Fc1ccccc1C(c1nnnn1Cc1ccc2c(c1)OCO2)N1CCN(Cc2ccccc2)CC1 (stereo not drawn),324,-0.8% (inactive),-2.5% (inactive),112%,30.7% (inactive),108%,-0.631 (inactive),1.1e-05 (inactive),0.00506 (inactive),-8.04% (inactive),-3.59% (inactive)
CCCCc1noc2c1/C(=N\O)CC(c1ccccc1)C2 (stereo not drawn),365,2% (inactive),11.5% (inactive),106%,-65.5% (inactive),94.1%,-0.446 (inactive),-5.9e-05 (inactive),0.0073 (inactive),-46.5% (inactive),-152% (inactive)
Nn1c(SCc2csc(-c3ccccc3)n2)nnc1-c1cccs1,387,-14% (inactive),-10.8% (inactive),93.3%,-37.9% (inactive),116%,-0.454 (inactive),-7.1e-06 (inactive),0.00728 (inactive),31% (inactive),30.9% (inactive)
Cc1oc2cc3c(C(=O)OCCN(C)C)c(C)oc3cc2c1C(=O)OCCN(C)C,445,-6% (inactive),-22.9% (inactive),95.2%,-44.7% (inactive),92.4%,-0.412 (inactive),-3.3e-05 (inactive),0.00351 (inactive),48.3% (inactive),99.1% (active)
Cc1cc(NC(=O)CSc2nc3ccccc3n2CC(=O)N2CCCCC2)no1,722,-2% (inactive),-15% (inactive),108%,-70.8% (inactive),119%,-0.475 (inactive),-4.9e-05 (inactive),0.00628 (inactive),14.5% (inactive),29.1% (inactive)
CCOC(=O)N(C)c1ccc(C(O)(C(F)(F)F)C(F)(F)F)cc1,601,-8.6% (inactive),-12.5% (inactive),105%,-58.6% (inactive),109%,-0.369 (inactive),-6.4e-05 (inactive),0.0041 (inactive),-1.35% (inactive),100% (active)
CC1(C)CC(=O)C(C#N)=C(NCCCO)C1,471,5% (inactive),-2.8% (inactive),98.2%,42.4% (inactive),109%,-0.536 (inactive),-3.8e-05 (inactive),0.00419 (inactive),11.1% (inactive),9.83% (inactive)
CCOc1ccc(NC(=O)CC2NCCNC2=O)cc1 (stereo not drawn),738,-10.9% (inactive),-1.6% (inactive),126%,-39.4% (inactive),99.2%,-0.302 (inactive),-7e-05 (inactive),0.00573 (inactive),9.27% (inactive),13.9% (inactive)
CC(Oc1ccc(Cl)cc1Cl)C(=O)Nc1ncccn1 (stereo not drawn),433,2.5% (inactive),-1% (inactive),102%,51.5% (inactive),124%,-0.409 (inactive),9.1e-05 (inactive),0.006 (inactive),-4.61% (inactive),-6.91% (inactive)
Cc1cc(C)nc(SC2=CS(=O)(=O)c3ccccc32)n1,409,4.2% (inactive),-0.8% (inactive),107%,-15.3% (inactive),95.9%,-0.358 (inactive),3.3e-05 (inactive),0.00592 (inactive),9.85% (inactive),-5.16% (inactive)
Cc1ccc2nc(-c3ccc4c(c3)OCCO4)cc(C(=O)O)c2c1,337,-10.3% (inactive),-4.5% (inactive),111%,30.4% (inactive),89.9%,-0.299 (inactive),-4e-05 (inactive),0.00454 (inactive),-13.7% (inactive),98.1% (active)
COc1ccc(C2c3c(oc4ccccc4c3=O)C(=O)N2Cc2ccncc2)cc1OC (stereo not drawn),665,-2.6% (inactive),-6.6% (inactive),108%,-9.9% (inactive),115%,-0.315 (inactive),-4.9e-05 (inactive),0.00493 (inactive),14.3% (inactive),18.9% (inactive)
CCc1c(C)nc2ncnn2c1NCCc1ccc(OC)c(OC)c1,447,-1.6% (inactive),-8% (inactive),95.4%,7.1% (inactive),97.7%,-0.323 (inactive),-7.8e-05 (inactive),0.00477 (inactive),8.69% (inactive),-1.81% (inactive)
Cc1cccc(NC(=O)CSc2nnc(-c3cc(C)n(-c4ccccc4)c3C)o2)c1C,590,-16.6% (inactive),-14.8% (inactive),48%,-27.3% (inactive),111%,-0.6 (inactive),-1.4e-05 (inactive),0.00877 (inactive),5.08% (inactive),52.9% (active)
Cc1ccc(S(=O)(=O)N2CCC(C(=O)N3CCC[C@H]3C(=O)NCc3ccccc3)CC2)cc1,340,3.6% (inactive),-6.4% (inactive),108%,-35% (inactive),133%,-0.453 (inactive),8.3e-05 (inactive),0.00735 (inactive),13.5% (inactive),23.1% (inactive)
COc1cc(C)nc(N2CCCC(C(=O)Nc3cccc(Cl)c3Cl)C2)n1 (stereo not drawn),395,3.6% (inactive),-14.9% (inactive),109%,-0.7% (inactive),103%,-0.467 (inactive),-2.4e-05 (inactive),0.00338 (inactive),4.19% (inactive),21.4% (inactive)
Cc1cc(N=Cc2cc(Br)ccc2O)no1,330,-6.7% (inactive),-17.3% (inactive),106%,-147% (inactive),121%,-0.311 (inactive),-3.4e-05 (inactive),0.00663 (inactive),15.6% (inactive),15.7% (inactive)
COc1ccc(C/C(N)=N/n2cnnc2)cc1Cl,356,-3.8% (inactive),-13.5% (inactive),99.1%,-14.7% (inactive),107%,-0.447 (inactive),-3.3e-05 (inactive),0.00222 (inactive),6.09% (inactive),35.6% (inactive)
O=C(OCC(=O)N1CCC(Cc2ccccc2)CC1)c1ccc[nH]c1=O,496,-25.6% (inactive),-14.9% (inactive),107%,-41.6% (inactive),88.7%,-0.341 (inactive),-9.5e-06 (inactive),0.00527 (inactive),3.7% (inactive),6.66% (inactive)
O=C(OCCCCN1C(=O)c2ccccc2C1=O)c1n[nH]c2ccccc12,698,8.6% (inactive),12.4% (inactive),97%,-164% (inactive),155%,-0.543 (inactive),-5.2e-05 (inactive),0.00475 (inactive),9.32% (inactive),-4.95% (inactive)
Cc1nc2ccc(S(=O)(=O)NC(C(=O)NCc3cccs3)C(C)C)cc2s1 (stereo not drawn),332,-8.3% (inactive),24.4% (inactive),88.7%,-28.8% (inactive),106%,-0.612 (inactive),-5.2e-05 (inactive),0.00687 (inactive),-5.51% (inactive),14.4% (inactive)
Cc1noc(C)c1CSc1nc2ccccc2s1,588,-2.3% (inactive),-7.7% (inactive),113%,-4.7% (inactive),102%,-0.515 (inactive),2.9e-05 (inactive),0.00595 (inactive),4.37% (inactive),-21.8% (inactive)
